CHX counter – counter-screen for Shiga toxin inhibitors: cycloheximide protein synthesis inhibition. cell reporter, cycloheximide protein synthesis inhibition counterscreen. max response, %. 300,000 tested, 12% active. AID 2314; in the data active means max response mostly above about 13%, no sharp cut-off; inactive means mostly below about 14%; further: read at 38.3 µM for the half of the compounds with a filed dose
Pf growth 96h – inhibits malaria parasite growth, 96 h; P. falciparum luciferase reporter growth, 96 h; 320,000 tested, 6.9% active; Potency, µM (highest dose often 28.7 µM), actives largely listed as inhibitors
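96 h incubation, 37 C, 5% CO2, of luciferase-reporter P. falciparum-infected RBCs (2% hematocrit, 0.05% parasitemia final) with test compounds; endpoint luminescence.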
FBPA Giardia inh – Giardia lamblia aldolase inhibition; purified Giardia FBPA; Potency, µM (titrated, usually from 59.6 µM), usual class: inhibitors; A8B2U2; AID 2451; 290,000 tested, 0.71% active; further: nearly all actives have a fitted effect of over 55% in size
Target sequence (A8B2U2 whole entry, looked up): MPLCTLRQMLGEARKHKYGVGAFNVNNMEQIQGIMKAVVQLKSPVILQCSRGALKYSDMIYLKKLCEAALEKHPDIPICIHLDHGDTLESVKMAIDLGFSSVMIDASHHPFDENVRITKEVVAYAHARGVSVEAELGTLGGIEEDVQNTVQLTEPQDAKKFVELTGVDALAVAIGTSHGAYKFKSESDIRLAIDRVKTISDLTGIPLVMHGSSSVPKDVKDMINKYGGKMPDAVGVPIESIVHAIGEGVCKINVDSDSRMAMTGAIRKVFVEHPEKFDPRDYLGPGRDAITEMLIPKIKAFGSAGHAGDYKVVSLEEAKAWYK
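Giardia FBPA (40 nM reagent) was preincubated 10 min at RT with compound (up to 57.5 uM final), then substrate plus GAPDH/TPI/NAD/arsenate coupling system with diaphorase/resazurin was added; resorufin fluorescence (525/598 nm) was read after 20 min.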
Shiga toxin inh – inhibitors of Shiga toxin in Vero cells; AID 2315; Vero cells, Shiga toxin protein synthesis inhibition reporter; inhibition, % at 38.7 µM; 290,000 tested, 9.2% active; in the data active means inhibition mostly above about 28%, no sharp cut-off; inactive means mostly below about 43%
Pf growth 48h – inhibits P. falciparum growth in the first generation, 48 h; Potency, µM (series often up to 28.7 µM), hits mostly inhibitors; AID 504832; 310,000 tested, 5.9% active; P. falciparum luciferase growth in erythrocytes, 48 h
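A one-generation exposure of luciferase-tagged malaria parasites in RPMI 1640/Albumax erythrocyte culture, 37 C and 5% CO2. Inhibition is inferred from decreased luminescence after adding detection reagent.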
NS1 inh – influenza NS1 inhibition. Potency, µM (top dose mostly 46.1 µM). 270,000 tested, 0.4% active; calls by dose curve; further: actives are rising curves; nearly all actives have a fitted effect of over 50% in size
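S. cerevisiae expressing influenza A NS1, grown in glucose, washed, then diluted 1:100 into pH 6.0 -URA galactose medium with 23 nl compound. Growth recovery read as OD600; NS1-free strain serves as control.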
Numbers stand for hits; n = inactive; u = inconclusive; x = no result given; + = active, no number; [ ] = remark or other dose. Hits are enriched below; roughly 21% of the tested compounds scored in any of these assays. Unless noted, the call rests on the fitted dose curve; in most records, active means well fitted curve in the direction sought with a large enough effect; inconclusive means small, poorly fitted or top-dose-only effect, or another doubt; inactive means no such curve, though single readings can be large; an effect the other way counts as inactive or inconclusive.

SMILES | CHX counter | Pf growth 96h | FBPA Giardia inh | Shiga toxin inh | Pf growth 48h | NS1 inh
CCCC(=O)NCC(c1cccs1)S(=O)(=O)c1ccc(C)cc1 (centres undefined) | n | u | n | n | n | n
Cc1cccc(CCNC(=O)c2cc(=O)[nH]c3ccc(Br)cc23)c1 | n | 10µM | n | n | n | n
Cc1cc(=O)oc2cc(NS(=O)(=O)c3ccccc3)ccc12 | n | n | n | n | n | n
Cc1cc(-c2ccn[nH]2)c(C)s1 | n | u | n | n | u | n
COc1ccccc1C(=O)N(Cc1ccc(Cl)cc1)C1CCS(=O)(=O)C1 (centres undefined) | n | 12µM | x | n | n | n
CCn1c(COc2cccc3cccnc23)nnc1SC(F)F | n | n | n | n | n | n
CNC(=O)C(=O)NCC1OCCCN1S(=O)(=O)c1ccc(F)cc1C (centres undefined) | n | n | x | n | n | n
CCC(=O)Oc1ccc2c(c1)O/C(=C\c1ccco1)C2=O | 16 | n | n | 43 | n | n
CCN1c2ccccc2-c2nc3ccccc3n2C1c1cccnc1 (centres undefined) | n | n[5.75 µM] | n | n | 9.3µM | n
c1cncc(-c2nc3c(ccc4ccccc43)[nH]2)c1 | 12 | u | n | 77 | u | n
CN1CCN(c2nc(-c3ccccc3)c3cc(Cl)ccc3n2)CC1 | n | n | n | n | u | n
Cc1c(C(=S)Nc2ccccc2)cnn1-c1ccccc1 | 35 | n | n | n | n | n
COC(=O)c1ccc(C(=O)N2CCCC(CNC(=O)c3ccc(F)cc3)C2)cc1 (centres undefined) | n | n | n | n | n | n
COC(=O)C1(C(F)(F)F)C2C=CC(C2)N1S(=O)(=O)c1ccc(C)cc1 (centres undefined) | n | n | x | n | n | n
Cn1ccc(C(=O)NC(=S)Nc2ccc([N+](=O)[O-])cc2O)n1 | 27.8 | n | x | n | n | n
CCOCC(=O)Nc1cc(S(=O)(=O)N2CCOCC2)ccc1N1CCCCC1 | n | u | n | n | n | x
CNC(=S)N1N=C(c2ccc(OC)cc2)CC1c1ccc(N(C)C)cc1 (centres undefined) | n | n | n | n | n | n
CCn1c(SCC(=O)Nc2ccc3c(c2)OCCO3)nnc1-c1c[nH]c2ccccc12 | 12 | u | n | n | u | n
COc1ccccc1N(Cc1ccccc1)S(=O)(=O)c1cccc(C(=O)Nc2ncccc2C)c1 | x | u | x | x | 12µM | x
CC(OC(=O)C1=COCCO1)C(=O)Nc1ccccc1C#N (centres undefined) | n | n | n | n | n | x
Nc1sc(-c2ccccc2)cc1C(=O)O | 29 | n | n | 55 | x | n
CCOc1ccc(-c2nc(CCl)cs2)cc1 | 34 | n | n | 153 | n | x
Nn1c(SCc2ccccc2)nnc1-c1ccccn1 | 30 | n | n | 38 | n | n
COc1ccc(-c2nn(-c3ccccc3)cc2CNC(=O)c2cccc([N+](=O)[O-])c2)cc1 | 15.1 | u | n | n | u | n
O=S(=O)(Nc1ccc2cn[nH]c2c1)c1ccc(Cl)s1 | n | n | n | n | n | x
SMILES | CHX counter | Pf growth 96h | FBPA Giardia inh | Shiga toxin inh | Pf growth 48h | NS1 inh
O=C(Nc1cccc(F)c1)c1ccc2c(c1)OCO2 | 59 | n | n | 69 | n | n
O=C1c2ccccc2C(=O)N1CC(O)Cn1nnc2ccccc21 (centres undefined) | n | 9.3µM | n | n | n | n
O=C(Nc1ncccc1O)c1cccc(S(=O)(=O)NCc2ccccc2)c1 | x | n | x | x | n | x
O=C(CCl)c1cc2c3c(c1)CC(=O)N3CCC2 | n | u | n | n | u | n
CCOC(=O)C(Cc1ccccc1)NC(=O)CCc1c(C)nc2ncnn2c1C (centres undefined) | n | n | n | n | n | n
O=C(O)C(C(=O)/C=C/c1ccco1)=C1SCCS1 | 27 | n | n | 74 | n | n
Cc1ccc(NS(=O)(=O)c2c(C)ccc3nsnc23)c([N+](=O)[O-])c1 | n | n | n | x | n | n
Cn1c2ccc(CC(=O)O)cc2c2cc(CC(=O)O)ccc21 | n | n | n | n | x | n
Cc1ccc(S(=O)(=O)N2CCN(CC(O)c3ccccc3)CC2)cc1C (centres undefined) | n | n | n | n | n | x
CCOc1ccc(CN2CCNC(=O)C2CC(=O)NCc2ccccn2)cc1 (centres undefined) | 36.5 | n | n | n | u | n
COc1cc2oc(=O)cc(-c3ccc(-c4ccc(N(C)C)cc4)cc3)c2c(OC)c1OC | 64 | x | n | + | x | x
COC(=O)COc1ccc(C(=O)OC)cc1 | n | n | n | n | n | n
CC(C)(C)C1CCC(OC(=O)C[N+]2(C)CCCCC2)CC1 (centres undefined) | n | n | n | n | 12µM | x
CN1CCC(=NNC(=O)C(=O)Nc2ccc(F)cc2)CC1 | 38 | n | n | 74 | n | n
CC(OC(=O)CNC(=O)c1ccc2ccccc2c1)C(=O)NC1CCCCC1C (centres undefined) | n | n | x | n | n | n
N=c1c2c3c(sc2nc2n1CCCCC2)CCCCC3 | 32 | u | n | 73 | n | n
O=C(Nc1ccc2c(c1)C(=O)N(c1ccccc1)C2=O)C1CCCO1 (centres undefined) | 31.9 | n | n | 32.8 | n | n
O=C(Nc1ccc(C(=O)NCc2ccc(F)cc2)cc1)C1=CSCCO1 | 38.2 | n | n | 102.5 | u | n
COc1ccc(CCNC(=O)/C(C#N)=C/c2ccc(OCC(=O)NCC3CCCO3)cc2)cc1OC (centres undefined) | n | u | n | n | n | n
O=C(c1csnn1)N1CCC2(CCCN(Cc3ccccc3)C2)CC1 | x | x | n | x | x | x
CC(C)(C)Nc1nc(Cl)nc(NC2CCCCC2)n1 | n | 13µM | n | n | n | n
CSc1ccccc1C(=O)NCCS(=O)(=O)N1CCN(c2ccc(F)cc2)CC1 | x | n | x | x | n | x
O=C(CC(Sc1ccc(Br)cc1)C(=O)O)c1ccc(F)cc1 (centres undefined) | n | u | n | n | x | n
Cc1nn(CC(=O)NCCN2CCCCC2C)c(=O)c2cc(-c3ccccc3)nn12 (centres undefined) | n | n | n | n | n | n
COC(=O)c1ccc(COc2ccc(C(=O)c3ccccc3)cc2)o1 | n | n | n | n | n | n
SMILES | CHX counter | Pf growth 96h | FBPA Giardia inh | Shiga toxin inh | Pf growth 48h | NS1 inh
COc1ccc(NC(=O)CSCC(=O)Oc2c(OC)cccc2OC)cc1 | x | n | x | x | n | x
S=c1nc(C2CCCCC2)[nH]c2ccccc12 | n | 2.33µM | n | n | n | n
CC(Sc1nnc(N)s1)C(=O)Nc1ccc2c(c1)OCO2 (centres undefined) | x | n | x | x | u | x
Cc1ccc(S(=O)(=O)Cc2ccc(C(=O)NC3CCCCCC3)o2)cc1 | n | u | x | n | n | n
OC(Cc1ccccc1)(Cc1ccccc1)c1ccccc1 | x | x | x | x | x | n
Cc1cccc(N2CCN(S(=O)(=O)c3c(C)noc3/C=C/N(C)C)CC2)c1C | n | u | n | n | u | n
C=CCn1cccc(C(=O)Nc2cc(OC)cc(OC)c2)c1=O | 25.6 | n | n | n | n | x
COc1ccc(C(=O)/C=C/c2cccs2)c(OC(=O)c2cccc([N+](=O)[O-])c2)c1 | 60 | n | n | 132 | n | n
S=C(NCCCCNC(=S)NCc1ccccc1)NCc1ccccc1 | n | n | u | n | u | n
COc1cc(SC)ccc1C(=O)Nc1c(Cl)cncc1Cl | n | n | n | n | n | n
